High-throughput results as filed in PubChem BioAssay.
Hits are enriched below; roughly 0.91% of the tested compounds scored in any of these assays.
APE1 inh: APE1 (human) endonuclease inhibition. recombinant APE1, TAMRA/BHQ-2 abasic DNA cleavage fluorescence. 350,000 compounds, 0.35% hits. Potency, µM (highest dose often 65.8 µM), most hits filed as inhibitors. AID 2517; further: nearly all actives have a fitted effect of over 55% in size
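Measures dequenching upon AP-site incision of a 5'-TAMRA/3'-BHQ-2 THF-containing duplex, 50 nM; human APE1 0.75 nM after 15 min room-temperature exposure to compound; kinetic three-point read at one-minute spacing.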
TR SRC2 fluor cs: Texas Red fluorescence interference in TRb-SRC2 counter-screen. TRb/SRC2 Texas Red total fluorescence interference. Potency, µM (series often up to 106 µM). 280,000 compounds, 0.29% hits; active means well fitted curve in either direction with a large enough effect; inconclusive means small, poorly fitted or top-dose-only effect
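Flags fluorescent or light-absorbing compounds by total fluorescence, S + 2P, at 555 nm excitation and 632 nm emission. Mixture: 20 nM Texas Red SRC2 peptide, 0.6 uM human TRb LBD, 1 uM T3, 5% DMSO; compound exposure 5 h at ambient temperature.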
RECQ1 inh: RECQ1 (human) helicase inhibition | AID 2549 | RECQ1 DNA unwinding, red fluorescence kinetic read | Potency, µM (titrated, usually from 57.3 µM), actives largely listed as inhibitors | P46063 | 240,000 compounds, 0.54% hits; further: nearly all actives have a fitted effect of over 30% in size
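RECQ1T1 50 nM; forked duplex (20 bp + 30-nt ss tails) 200 nM, ATP 2 mM final; pH 8.0, 2 mM MgCl2, 2.5 ug/ml poly(dI-dC); 15 min compound preincubation; discontinuous kinetic read over 2 h at RT.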
TRb-SRC2 inh: TRbeta-SRC2 interaction inhibition. 280,000 compounds, 0.065% hits. P10828. TRbeta-SRC2 peptide binding, fluorescence polarization; receptor liganded with 1 µM T3. Potency, µM (series often up to 106 µM), usual class: inhibitors; further: nearly all actives have a fitted effect of over 50% in size
Target sequence (P10828 whole entry, looked up): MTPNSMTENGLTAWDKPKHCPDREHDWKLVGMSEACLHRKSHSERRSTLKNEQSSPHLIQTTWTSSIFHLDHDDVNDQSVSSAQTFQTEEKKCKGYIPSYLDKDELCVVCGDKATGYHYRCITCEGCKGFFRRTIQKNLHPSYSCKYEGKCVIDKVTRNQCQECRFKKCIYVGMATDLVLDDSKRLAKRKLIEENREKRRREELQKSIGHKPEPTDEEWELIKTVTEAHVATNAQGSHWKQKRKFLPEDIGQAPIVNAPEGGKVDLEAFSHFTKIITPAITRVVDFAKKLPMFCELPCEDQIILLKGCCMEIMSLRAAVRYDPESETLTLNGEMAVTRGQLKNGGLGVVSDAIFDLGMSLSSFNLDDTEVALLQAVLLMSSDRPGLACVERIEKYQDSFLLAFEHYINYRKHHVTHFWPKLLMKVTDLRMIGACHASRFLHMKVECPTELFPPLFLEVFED
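Quantitative HTS by FP: 0.6 uM TRb LBD, 20 nM labeled SRC2 20-mer, 1 uM T3, 5% DMSO; 5 hr ambient incubation; % activity per concentration and potencies from concentration series.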
WRN helicase inh: blocks human WRN helicase; Q14191; WRN helicase unwinding, fluorescent forked duplex, kinetic; Potency, µM (top dose mostly 114 µM), actives largely listed as inhibitors; 360,000 compounds, 0.46% hits; further: nearly all actives have a fitted effect of over 55% in size
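Fluorescence dequenching readout, ex 525 nm/em 598 nm, kinetic mode: forked duplex DNA (100 nM final) with adjacent fluorophore and quencher unwound by WRN (20 nM final) with 2 mM ATP. Compound preincubation 15 min, room temperature.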
BLM helicase inh: blocks DNA unwinding by human BLM helicase; P54132; recombinant BLM DNA unwinding, fluorescence dequenching; Potency, µM (highest dose often 56.1 µM), actives largely listed as inhibitors; 350,000 compounds, 0.2% hits; AID 2528; further: nearly all actives have a fitted effect of over 35% in size
Of the large screens only hits and unclear results are named; the others gave an inactive call; [ ] = dose if it differs, or a comment. Unless noted, the call rests on the fitted dose curve; in most records, active means well fitted curve in the direction sought with a large enough effect; inconclusive means small, poorly fitted or top-dose-only effect, or another doubt; inactive means no such curve, though single readings can be large; an effect the other way counts as inactive or inconclusive.

O=C1N/C(=C/c2cccn2-c2ccccc2)C(=O)N1Cc1ccc(F)cc1	none
O=C(O)CCNc1ccc(NCCC(=O)O)c2c1C(=O)c1ccccc1C2=O	APE1 inh 6.7µM, WRN helicase inh inconclusive, BLM helicase inh inconclusive (no result: TR SRC2 fluor cs, RECQ1 inh, TRb-SRC2 inh)
Cc1onc(-c2ccccc2)c1C(=O)NNC(=S)NC(=O)c1ccc2c(c1)OCO2	APE1 inh inconclusive
O=C1c2ccccc2-c2onc3c(Oc4ccccc4)cc(O)c1c23	TR SRC2 fluor cs 35µM[fluorescent], RECQ1 inh inconclusive (no result: WRN helicase inh)
CC(C)(C)OC(=O)C[C@@H]1C/C=C\C[C@@H](CC(=O)N(CCO)Cc2ccccc2)C(=O)N[C@H](C(C)(C)C)COC1=O	APE1 inh 12µM (no result: TR SRC2 fluor cs, RECQ1 inh, TRb-SRC2 inh, BLM helicase inh)
CCc1ccc(Nc2nnc(SCC(=O)NC(=O)CN3CCCC3=O)s2)cc1	APE1 inh 13µM (no result: TR SRC2 fluor cs, RECQ1 inh, TRb-SRC2 inh, BLM helicase inh)
Cc1cc(-c2n[nH]c(=S)n2/N=C/c2ccc(Cl)c([N+](=O)[O-])c2)n[nH]1	none
O=C1CCCC2=C1C(c1ccc(O)c(O)c1)Nc1ccc3ccccc3c12 (stereo unspecified)	none (no result: APE1 inh, TR SRC2 fluor cs, RECQ1 inh, TRb-SRC2 inh, BLM helicase inh)
Oc1cccc(/C=N/NC(=S)NCCN2CCOCC2)c1O	APE1 inh inconclusive, RECQ1 inh 12.6µM
N#CC1=C(N)C2=C(N3CCCCC3)CCCC2C1(C#N)C#N (stereo unspecified)	APE1 inh 35µM, RECQ1 inh inconclusive, WRN helicase inh inconclusive
O=C(O)c1ccc(N2C(=O)CSC2=S)cc1	none (no result: APE1 inh, TR SRC2 fluor cs, RECQ1 inh, TRb-SRC2 inh, BLM helicase inh)
Cc1ccc(C2CC(=O)Nc3cc4c(cc32)OCCO4)cc1 (stereo unspecified)	TR SRC2 fluor cs 0.0501µM[quencher] (no result: APE1 inh, RECQ1 inh, WRN helicase inh)
COc1ccccc1N1CCN(C(=O)c2ccc(C(C)(C)C)cc2)CC1	WRN helicase inh 50.1µM
CCc1cc(CNC(=O)c2ccc(OC3CCN(CCc4ccccc4)CC3)cc2)on1	APE1 inh 11.9µM (no result: TR SRC2 fluor cs, RECQ1 inh, TRb-SRC2 inh)
CC(=O)Nc1cccc(-c2ccnc3c2CC(C)(C(=O)Nc2ccc4c(c2)OCO4)O3)c1 (stereo unspecified)	none (no result: APE1 inh, TR SRC2 fluor cs, RECQ1 inh, TRb-SRC2 inh, BLM helicase inh)
Cc1ccc(C)c(N2CCN(C(=O)c3ccc(NC4=NC5CS(=O)(=O)CC5S4)cc3)CC2)c1 (stereo unspecified)	none (no result: TR SRC2 fluor cs, RECQ1 inh, TRb-SRC2 inh)
COC(=O)c1cc2sc(Cl)cc2n1Cc1nc(-c2ccc(OC)cc2)oc1C	none (no result: APE1 inh, RECQ1 inh, WRN helicase inh)
COc1c(O)c(O)cc2c1oc1c3cc(C)ccc3oc(=O)c21	APE1 inh inconclusive, TR SRC2 fluor cs inconclusive, RECQ1 inh 8.9µM, BLM helicase inh inconclusive (no result: WRN helicase inh)
COc1cccc(-c2[nH]c3c(c2-c2c(-n4cccc4)n(C)c(=O)[nH]c2=O)c(=O)[nH]c(=O)n3C)c1	none (no result: APE1 inh, RECQ1 inh, WRN helicase inh)
O=C(c1coc(=O)c(Br)c1)N1CCC(C(O)(c2ccccc2)c2ccccc2)CC1	none
O=S(=O)(Nc1cc(Sc2cccc3cccnc23)c(O)c2ccccc12)c1ccc(F)cc1	TRb-SRC2 inh inconclusive, WRN helicase inh 22.4µM
S=c1[nH]nc(-c2cc(-c3ccccc3)n[nH]2)n1/N=C/c1cccc(Cl)c1	RECQ1 inh inconclusive, WRN helicase inh 50.1µM
COc1cccc(CNc2ccc3c(c2)ncn3C)c1OC	TR SRC2 fluor cs 0.0089µM[quencher] (no result: RECQ1 inh)
N#CC(C#N)=C1C=C2C=C(N3CCCCC3)CCC2CC1 (stereo unspecified)	RECQ1 inh 28.2µM, WRN helicase inh inconclusive
COc1ccc(-c2noc(N3CCC(C(=O)Nc4ccc(F)cc4)CC3)n2)cc1	none (no result: TR SRC2 fluor cs, RECQ1 inh, TRb-SRC2 inh)
COc1cc2c(-c3ccc(O)cc3)nc3c(c(C)nn3-c3ccccc3)c2cc1OC	WRN helicase inh inconclusive, BLM helicase inh 14µM
COc1ccc(-c2noc(N3CCC(C(=O)N4CCN(c5ccccc5F)CC4)CC3)n2)cc1	TR SRC2 fluor cs 56µM[quencher], TRb-SRC2 inh inconclusive (no result: APE1 inh, RECQ1 inh, WRN helicase inh)
CCCCn1cnc2cc(NCc3ccccc3Cl)ccc21	TR SRC2 fluor cs 0.0631µM[quencher] (no result: APE1 inh, RECQ1 inh, WRN helicase inh)
CCn1cnc2cc(NCc3ccccc3Cl)ccc21	none (no result: TR SRC2 fluor cs, RECQ1 inh, TRb-SRC2 inh)
CCSC(=O)N(CC(C)C)CC(C)C	none (no result: APE1 inh, RECQ1 inh, WRN helicase inh, BLM helicase inh)
N#CC(C#N)=C1C=CC=CN1/C(=C\c1ccccc1Cl)C(=O)c1ccccc1	WRN helicase inh 50µM
Cc1cc(N/N=C/c2ccc(O)cc2)c2cccc(C)c2n1	APE1 inh inconclusive, WRN helicase inh 44.7µM, BLM helicase inh inconclusive (no result: TR SRC2 fluor cs, RECQ1 inh, TRb-SRC2 inh)
Cc1cc(N/N=C/c2ccc(N(C)C)cc2)c2ccccc2n1	none (no result: TR SRC2 fluor cs, RECQ1 inh, TRb-SRC2 inh)
Cc1cccc(NC(=O)C2CCN(c3ncnc4c3nc3n4CCCCC3)CC2)n1	none (no result: TR SRC2 fluor cs, RECQ1 inh, TRb-SRC2 inh)
O=C(COC(=O)c1ccccc1NS(=O)(=O)c1cccs1)NC1CCCCC1	TR SRC2 fluor cs 112µM[quencher]
CCc1nc2c(OCc3c(C)noc3C)cccn2c1N(C)C(=O)c1ccccc1F	none (no result: APE1 inh, TR SRC2 fluor cs, RECQ1 inh, TRb-SRC2 inh, BLM helicase inh)
CCNC(=S)Nc1cccc(F)c1C	none
